The structures appear in SMILES notation. Values joined by “and” are separate entries in the source; they are usually repeats but may differ in a detail not shown here. Equal entries are not always repeated. Records with an inconclusive call do not appear. Some structures have more than one record in an assay (separate samples or runs), and their calls can disagree. Active and inactive are the calls of the source. Unless noted, calls come from the whole dose curve; as a rule, active = well fitted curve in the direction sought with a large enough effect in the repeat runs; inconclusive = weak or mixed curves; inactive = no such curve, though single readings can be large; an effect the other way counts as inactive or inconclusive.

Assay [1] is described as follows: qHTS RealTime-Glo MT Cell Viability Assay in HepG2 cells - 24 hour (AID 1224867). Note: nearly all actives have a fitted effect of over 50% in size. The essentials:
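HepG2 suspension premixed with RealTime-Glo reagents is plated at 600 cells per well and left 5 h at 37 C/5% CO2. Compounds in DMSO then go in, and bioluminescence reflecting viable cell number is recorded over 40 h.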
In general terms: In qHTS, concentration-response curves come from the screen itself.

Assay [2] can be described thus: qHTS RealTime-Glo MT Cell Viability Assay in HEK293 cells - 32 hour (AID 1224868). For activity change, negative = cytotoxic: top concentration of the series differs between compounds. Note: nearly all actives have a fitted effect of over 50% in size. Note: potency is the fitted concentration of half-maximal effect. The essentials:
(§1)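 Reads taken at 0, 8, 16, 24, 32 and 40 h from the same wells. HEK293 cells (600/well) carried RealTime-Glo reagents from seeding, with compound added after a 5 h settle at 37 C.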

Assay [3] is described as follows: A CellTox Green Cytotoxicity Assay to monitor cytotoxicity in HEK293 cells - 0 hour (AID 1224869). Note: nearly all actives have a fitted effect of over 50% in size. The essentials:
(§2)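 HEK293 cells premixed with CellTox Green dye were seeded at 600 cells/well and left 5 h at 37 C/5% CO2 before pin transfer of 23 nL compound in DMSO. Fluorescence from dye bound to dead-cell DNA was read during 40 h treatment.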

The nature of assay [4]: qHTS RealTime-Glo MT Cell Viability Assay in HepG2 cells - 40 hour (AID 1224870). Note: nearly all actives have a fitted effect of over 50% in size. The essentials: (§3)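 Real-time viability: cells seeded at 600 per well together with NanoLuc and cell-permeant prosubstrate, compounds added after 5 h incubation. Luminescence tracked at 0, 8, 16, 24, 32 and 40 h of exposure.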
Assay [5] is described as follows: A CellTox Green Cytotoxicity Assay to monitor cytotoxicity in HEK293 cells - 40 hour (AID 1224871). Note: nearly all actives have a fitted effect of over 45% in size. Note: potency is the fitted concentration of half-maximal effect. In outline: as §2
Assay [6] is described as follows: qHTS RealTime-Glo MT Cell Viability Assay in HEK293 cells - 16 hour (AID 1224872). For activity change, negative = cytotoxicity: top concentration of the series differs between compounds. Note: nearly all actives have a fitted effect of over 50% in size. Note: potency is the fitted concentration of half-maximal effect. In outline:
as §1

Assay [7] is described as follows: qHTS RealTime-Glo MT Cell Viability Assay in HepG2 cells - 8 hour (AID 1224873). Note: nearly all actives have a fitted effect of over 55% in size. The essentials:
as §3

Assay [8] in a line: qHTS RealTime-Glo MT Cell Viability Assay in HEK293 cells - 40 hour (AID 1224874). Note: nearly all actives have a fitted effect of over 50% in size. Note: potency is the fitted concentration of half-maximal effect. To be noted: RealTime-Glo luminescence; max response: stronger effect = lower value. In outline:
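HEK293 cells mixed with RealTime-Glo reagents (NanoLuc plus cell-permeant prosubstrate) at 600 cells/well, preincubated 5 h at 37 C/5% CO2, then given 23 nL compound in DMSO. Nonlytic luminescence from viable cells was read at 0, 8, 16, 24, 32 and 40 h.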

Assay [9] can be described thus: qHTS assay to identify small molecule agonists of the estrogen related receptor (ERR) signaling pathway from Tox21 library (AID 1224849; calls by dose curve; note: nearly all actives have a fitted effect of over 15% in size). To be noted: ERR reporter cell line, ONE-Glo luciferase, 18 h. The essentials:
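ERR reporter cell line (NTP) seeded, rested 6 h at 37 C/5% CO2, then pinned with Tox21 compounds in DMSO. After 18 h at 37 C, ONE-Glo luciferase luminescence was read following 30 min at room temperature.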

Assay [10] is described as follows: A CellTox Green Cytotoxicity Assay to monitor cytotoxicity in HEK293 cells - 24 hour (AID 1224875). Note: nearly all actives have a fitted effect of over 45% in size. In outline: as §2
% is set by controls: 0 for no effect and ±100 for the full control effect.

Consider `CCN(CC)CCCC(C)Nc1ccnc2cc(Cl)ccc12` (configuration not stated), for which the activity change, negative = cytotoxicity in assay [1] was 1.52% [at 6.97 µM] (inactive) and -6.42% [at 15.8 µM] (inactive); in assay [6], -11.3% [at 6.97 µM] (inactive). Also, the activity change, negative = cytotoxic is -16.4% [at 6.97 µM] (inactive) in [2]; -2.02% [at 6.97 µM] (inactive) and -2.98% [at 15.8 µM] (inactive) in assay [4]. Besides, the cytotoxicity in [3] is 0.802% [at 6.97 µM] (inactive) and -1.16% [at 15.8 µM] (inactive). Also, in assay [5], the cytotoxicity increase was -14.6% [at 6.97 µM] (inactive) and 9.06% [at 15.8 µM] (inactive). In [7], the viability change, negative = cytotoxic was -1.01% [at 6.97 µM] (inactive) and -3.34% [at 15.8 µM] (inactive). Further, the max response in assay [8] was -13.9% (inactive).

Regarding `Nc1ccccc1[N+](=O)[O-]`, the activity change, positive = activation in assay [9] (at 92.4 µM (top of the series)) was 9.45% (inactive) and 1.58% (inactive). Moreover, the molecule was classed as inactive in [1], in assay [3], in assay [4] and in assay [7]. Besides, the Potency result in assay [2], in assay [5], in assay [6] and in [10] was “inactive” throughout. The max response in assay [8] is 3.94% (inactive) and 2.64% (inactive).

With `O=C(Oc1ccccc1)c1ccccc1`, in assay [9] (at 92.4 µM (top of the series)), the activity change, positive = activation is 4.89% (inactive) and 5.21% (inactive). Also, the outcome in [1], in assay [3], in assay [4] and in assay [7] was inactive. Further, the Potency result in assay [2], in assay [5], in assay [6] and in assay [10] was “inactive” each time. Also, the max response in assay [8] was -9.85% (inactive) and 1.19% (inactive).

As for `OC[C@H]1O[C@@](CO)(O[C@H]2O[C@H](CO)[C@@H](O)[C@H](O)[C@H]2O)[C@@H](O)[C@@H]1O`, the activity change, positive = activation in assay [9] (at 92.4 µM (top of the series)) is 6.61% (inactive) and 1.2% (inactive). In addition, the result in assay [3] was inactive. Further, the Potency result in assay [5] and in [10] was “inactive” throughout.

With `CSCCC=O`, the activity change, positive = activation in assay [9] (at 92.4 µM (top of the series)) was 9.1% (inactive) and 4.08% (inactive). The molecule was classed as inactive in assay [1], in assay [3], in assay [4] and in assay [7]. Moreover, the Potency result in assay [2], in assay [5], in assay [6] and in assay [10] was “inactive” in each case. For the same molecule, the max response in [8] was 4.41% (inactive) and 31% (inactive).

For `CC1=C(C)S(=O)(=O)CCS1(=O)=O`, in [9] (at 92.4 µM (top of the series)), the activity change, positive = activation is 10.9% (inactive). Further, the result in [1], in [3], in [4] and in [7] was inactive. In addition, the Potency entry in [5], in [6] and in [10] was “inactive” in each case.

In the case of `N[C@@H](Cc1cc(I)c(Oc2cc(I)c(O)c(I)c2)c(I)c1)C(=O)O`, the activity change, positive = activation in assay [9] (at 42.5 µM (top of the series)) was -1.09% (inactive) and 0.396% (inactive). Further, the call in assay [1], in assay [3], in [4] and in [7] was inactive. For the same molecule, the Potency entry in [2], in assay [5], in assay [6] and in assay [10] was “inactive” throughout. The max response in [8] is 12.3% (inactive) and 0.808% (inactive).

For the molecule `COCCCOc1ccnc(CS(=O)c2nc3ccccc3[nH]2)c1C` (configuration not stated), in assay [9] (at 92.4 µM (top of the series)), the activity change, positive = activation is -25.6% (inactive). Besides, the call in assay [1], in [3], in [4] and in assay [7] was inactive. The Potency was 9.74 µM (active) and inactive in [2]; 10.9 µM (active) and inactive in assay [6]; 9.74 µM (active) in assay [8]. Also, the Potency result in assay [5] and in assay [10] was “inactive” throughout. Further, in [8], the max response is -13.3% (inactive).

For the molecule `C=C(C)C(=O)O[C@H]1C[C@@H]2CC[C@@]1(C)C2(C)C`, in assay [9] (at 92.4 µM (top of the series)), the activity change, positive = activation was -82.3% (inactive) and 8.09% (inactive). Moreover, the molecule was called inactive in assay [1], in [3], in assay [4] and in [7]. The Potency in assay [2] was 15.4 µM (active) and inactive; in assay [5], 12.2 µM (active) and inactive; in assay [6], 15.4 µM (active) and inactive; in assay [8] it was 15.4 µM (active). Moreover, the max response in assay [8] is 2.39% (inactive). In assay [10], the Potency result is “inactive”.

Turning to `ON=C1CCCCC1`, the activity change, positive = activation in assay [9] (at 92.4 µM (top of the series)) was -1.41% (inactive) and -1.15% (inactive). The molecule was classed as inactive in assay [1], in assay [3], in [4] and in assay [7]. Moreover, the Potency entry in [2], in assay [5], in assay [6] and in assay [10] was “inactive” throughout. Moreover, the max response in [8] was -0.0267% (inactive) and 0.158% (inactive).

For the molecule `CCCCCCCCCCCCc1ccccc1`, the activity change, positive = activation in [9] (at 92.4 µM (top of the series)) was 9.43% (inactive) and 1.83% (inactive). The outcome in [1], in assay [3], in assay [4] and in assay [7] was inactive. The Potency entry in assay [2], in [5], in assay [6] and in assay [10] was “inactive” in each case. For the same molecule, the max response in [8] is 7.72% (inactive) and -4.38% (inactive).

In the case of `CCC(O)OCCCOC` (configuration not stated), the activity change, positive = activation in assay [9] (at 92.4 µM (top of the series)) was 1.37% (inactive) and 8.84% (inactive). Further, the call in assay [1], in [3], in assay [4] and in [7] was inactive. In addition, the Potency result in assay [2], in [5], in [6] and in [10] was “inactive” each time. Besides, the max response in assay [8] is 1.35% (inactive) and 16.2% (inactive).

`CN(C)CCCN`: in assay [9] (at 92.4 µM (top of the series)), the activity change, positive = activation was 5.71% (inactive) and 0.874% (inactive). For the same molecule, the outcome in assay [1], in assay [3], in [4] and in assay [7] was inactive. For the same molecule, the Potency result in assay [2], in assay [5], in assay [6] and in assay [10] was “inactive” each time. Also, the max response in assay [8] is -0.421% (inactive) and -3.46% (inactive).

On to `COc1ccc(Nc2ccccc2)c(C)c1`, for which the activity change, positive = activation in [9] (at 92.4 µM (top of the series)) was -0.657% (inactive). The call in assay [1], in [3], in [4] and in assay [7] was inactive. For the same molecule, the Potency result in assay [2], in assay [6] and in [10] was “inactive” throughout. Also, the Potency entry in assay [5] is “inactive and 43.6 µM (active)”. Besides, the max response in [8] is 2.22% (inactive) and -26.6% (inactive).

Consider `OCC(CO)(CBr)CBr`, for which the activity change, positive = activation in [9] (at 92.4 µM (top of the series)) is 2.42% (inactive) and 0.192% (inactive). The call in assay [1], in [3], in assay [4] and in assay [7] was inactive. The Potency entry in assay [2], in [5], in [6] and in [10] was “inactive” each time. Besides, in assay [8], the max response is -5.13% (inactive) and 3.96% (inactive).

For `O=P(OC(CCl)CCl)(OC(CCl)CCl)OC(CCl)CCl`, the activity change, positive = activation in assay [9] (at 92.4 µM (top of the series)) is -54.2% (inactive) and -40.7% (inactive). The result in [1], in [3], in [4] and in assay [7] was inactive. Moreover, the Potency in assay [2] is 24.4 µM (active) and 49 µM (active); in [8] it was 21.8 µM (active) and 49 µM (active). Moreover, the Potency entry in assay [5] and in assay [10] was “inactive” throughout.

In the case of `CCCCC(CC)COC(=O)CS` (configuration not stated), in assay [9] (at 92.4 µM (top of the series)), the activity change, positive = activation was -0.266% (inactive) and -15.8% (inactive). For the same molecule, the molecule was classed as inactive in assay [1], in assay [3], in assay [4] and in [7]. The Potency result was “inactive and 17.4 µM (active)” in [2]; 19.5 µM (active) in assay [8]. Besides, the Potency entry in assay [5], in assay [6] and in assay [10] was “inactive” in each case. The max response in [8] is 6.5% (inactive).

Take `CC(=O)CC(=O)Nc1ccccc1C`: the activity change, positive = activation in [9] (at 92.4 µM (top of the series)) is 1.06% (inactive) and 1.9% (inactive). For the same molecule, the result in [1], in [3], in [4] and in assay [7] was inactive. The Potency entry in assay [2], in assay [5], in [6] and in [10] was “inactive” throughout. The max response in assay [8] is -0.0445% (inactive) and -13.2% (inactive).
